Data on 32 compounds can be found in PubChem BioAssay (NCATS).

Inconclusive results are not listed. Active and inactive are the calls of the source. Unless noted, calls follow the shape of the full dose curve.

Glucocorticoid receptor (Homo sapiens), sequence (P04150 whole entry, looked up): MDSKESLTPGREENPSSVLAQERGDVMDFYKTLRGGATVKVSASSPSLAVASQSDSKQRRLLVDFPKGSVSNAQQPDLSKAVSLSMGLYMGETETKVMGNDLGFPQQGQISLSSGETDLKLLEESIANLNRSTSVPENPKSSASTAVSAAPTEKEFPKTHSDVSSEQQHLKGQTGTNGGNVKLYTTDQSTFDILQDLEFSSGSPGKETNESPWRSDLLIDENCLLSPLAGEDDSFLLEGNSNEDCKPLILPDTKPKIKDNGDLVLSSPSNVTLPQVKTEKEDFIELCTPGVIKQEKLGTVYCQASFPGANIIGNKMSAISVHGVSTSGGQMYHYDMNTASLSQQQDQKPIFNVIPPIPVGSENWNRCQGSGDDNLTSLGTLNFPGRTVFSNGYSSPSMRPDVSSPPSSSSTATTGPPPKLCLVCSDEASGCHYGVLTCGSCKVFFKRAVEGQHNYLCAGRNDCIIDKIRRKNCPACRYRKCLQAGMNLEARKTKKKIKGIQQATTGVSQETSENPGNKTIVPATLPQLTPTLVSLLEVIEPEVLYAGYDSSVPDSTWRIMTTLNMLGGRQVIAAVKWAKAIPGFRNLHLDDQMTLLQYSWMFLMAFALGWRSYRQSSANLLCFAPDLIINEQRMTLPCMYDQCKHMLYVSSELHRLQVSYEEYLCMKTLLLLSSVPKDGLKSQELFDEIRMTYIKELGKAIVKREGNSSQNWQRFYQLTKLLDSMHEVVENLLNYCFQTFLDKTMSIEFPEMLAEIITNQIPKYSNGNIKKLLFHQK
Peroxisome proliferator-activated receptor delta (Homo sapiens), sequence (Q03181 whole entry, looked up): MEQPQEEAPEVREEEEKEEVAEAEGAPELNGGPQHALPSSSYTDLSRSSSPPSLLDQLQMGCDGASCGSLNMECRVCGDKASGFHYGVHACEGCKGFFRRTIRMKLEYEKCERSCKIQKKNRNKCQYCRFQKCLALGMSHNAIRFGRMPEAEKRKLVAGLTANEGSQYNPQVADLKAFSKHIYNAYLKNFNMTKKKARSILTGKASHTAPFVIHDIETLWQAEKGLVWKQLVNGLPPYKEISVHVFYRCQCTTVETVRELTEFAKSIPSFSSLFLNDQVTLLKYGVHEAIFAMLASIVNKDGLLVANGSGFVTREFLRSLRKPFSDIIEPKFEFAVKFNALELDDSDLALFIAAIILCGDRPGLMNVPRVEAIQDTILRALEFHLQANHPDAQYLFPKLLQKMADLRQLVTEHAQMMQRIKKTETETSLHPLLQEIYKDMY
Bile acid receptor (Homo sapiens), sequence (Q96RI1 whole entry, looked up): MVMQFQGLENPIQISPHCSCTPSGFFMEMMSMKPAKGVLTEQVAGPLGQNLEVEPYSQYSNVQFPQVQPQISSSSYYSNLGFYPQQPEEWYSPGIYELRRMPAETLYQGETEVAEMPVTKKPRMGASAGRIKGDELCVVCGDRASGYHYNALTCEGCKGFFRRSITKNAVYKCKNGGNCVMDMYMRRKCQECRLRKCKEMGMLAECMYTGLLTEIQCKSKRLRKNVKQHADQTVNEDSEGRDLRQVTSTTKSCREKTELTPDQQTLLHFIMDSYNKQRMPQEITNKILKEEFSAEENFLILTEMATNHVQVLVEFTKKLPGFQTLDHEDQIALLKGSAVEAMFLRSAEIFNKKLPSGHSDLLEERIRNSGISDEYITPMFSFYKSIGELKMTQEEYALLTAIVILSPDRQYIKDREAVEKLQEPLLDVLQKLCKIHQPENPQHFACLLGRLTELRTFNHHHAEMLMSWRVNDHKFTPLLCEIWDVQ

In one assay the target is Bile acid receptor (Homo sapiens) (UniProt Q96RI1). The assay is described as follows: qHTS assay for small molecule agonists of farnesoid X receptor signaling (AID 588527).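 Also: 0% = vehicle basal and 100% = reference agonist.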 The settings on record: HEK293T FXR-UAS-bla, beta-lactamase ratio, 16 h; active compounds read high. In short, it runs like this:
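Read-out: beta-lactamase reporter fluorescence with CCF4 substrate in GeneBLAzer FXR-UAS-bla HEK293T cells, after 16 h compound exposure at 37 C. Response scaled between DMSO basal (0%) and chenodeoxycholic acid at 100 uM (100%).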
Take `CCCCOC(=O)CC(CC(=O)OCCCC)(OC(C)=O)C(=O)OCCCC`: the activation was 1.49% (inactive). As for `Oc1cccc(O)c1`, the activation is -2.84% (inactive). Still for that read-out and setting: under `O=C(O)CCCCC(=O)O` stands -1.88% (inactive); under `Cc1noc(NS(=O)(=O)c2ccc(N)cc2)c1C`, 1.48% (inactive); under `NCCNCCNCCN`, -3.81% (inactive). With `CC12CCC(CC1)C(C)(C)O2`, the activation is -0.483% (inactive).

The target of another assay is Glucocorticoid receptor (Homo sapiens) (UniProt P04150). The assay can be described thus: qHTS assay for small molecule agonists of glucocorticoid receptor signaling (AID 588532; active = well fitted curve in the direction sought with a large enough effect in the signal ratio, with a control signal flat; the % refers to the signal ratio;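 also: 100% = dexamethasone at 0.1 µM and 0% = DMSO only wells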). The following applies: HeLa MMTV-bla, beta-lactamase ratio, agonist, 18 h; active compounds read high; percent of dexamethasone control, DMSO zero. In short, it runs like this:
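Using MMTV-bla HeLa cells in medium with 1% stripped FBS and 25 mM HEPES, compounds were titrated and incubated overnight-length (18 h). Beta-lactamase cleavage of CCF4 was quantified by dual-emission fluorescence.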
Consider `CCCC(C)(COC(N)=O)COC(N)=O`, for which the activation was -13.9% (inactive).

Consider `CCOP(=S)(OCC)Oc1ccc2c(C)c(Cl)c(=O)oc2c1`, for which the activation is -1.75% (inactive). Still for that read-out and setting: under `Nc1ccccc1` stands -2.91% (inactive).

A further assay deals with Peroxisome proliferator-activated receptor delta (Homo sapiens) (UniProt Q03181). The assay is described as follows: qHTS assay for small molecule agonists of peroxisome proliferator-activated receptor delta signaling (AID 588534).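 Also: 0% = DMSO basal wells and 100% = positive control agonist at 10 µM.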 The settings on record: HEK293T PPARdelta-UAS-bla, beta-lactamase ratio, 18 h; series mostly up to 76.7 µM. The essentials:
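Agonist-mode qHTS; reporter cells, 5 hrs 37 C pre-incubation; compound titration, 18 hrs 37 C; CCF4 dye, 2 hrs RT; fluorescence read. EC50/efficacy via Hill fit.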
Take `CCCCOC(=O)CC(CC(=O)OCCCC)(OC(C)=O)C(=O)OCCCC`: the outcome was inactive. On the same count and under the same terms, the same measure for `Cc1nnc(NS(=O)(=O)c2ccc(N)cc2)s1`: “inactive”; for `Oc1cccc(O)c1`: “inactive”. As for `Cc1ccc(C(C)C)c(O)c1`, the result was inactive. On the same count and under the same terms, under `O=C(O)c1cc(O)c(O)c(O)c1` stands “inactive”; under `O=C(OOC(=O)c1ccccc1)c1ccccc1`, “inactive”; under `Cc1cc(O)cc(C)c1Cl`, “inactive”.

For `O=C(O)CCCCC(=O)O`, the outcome was inactive. For `CCCCCCCCCCCCCCCCO`, the outcome was inactive. As for `O=C1c2ccccc2C(=O)c2ccccc21`, the outcome was inactive.

Turning to `CCc1cc(C(N)=S)ccn1`, the outcome was inactive.

As for `Cc1noc(NS(=O)(=O)c2ccc(N)cc2)c1C`, the result was inactive. The same measure, in the same setting: under `O=C(N[C@H](CO)[C@H](O)c1ccc([N+](=O)[O-])cc1)C(Cl)Cl` stands “inactive”; under `CCCC(O)C(CC)CO` (stereo not drawn), “inactive”. Same read-out and setting: the same measure for `O=C(O)c1cc(=O)[nH]c(=O)[nH]1`: “inactive”; for `COc1cc(OC)c(C(=O)CCCN2CCCC2)c(OC)c1`: “inactive”. As to `N[C@@H](Cc1cc(I)c(Oc2ccc(O)c(I)c2)c(I)c1)C(=O)O`, the result was inactive. Same read-out and setting: the same measure for `Cc1c(C(=O)NCCO)[n+](=O)c2ccccc2n1[O-]`: “inactive”; for `O=C(O)CCCCC1CCSS1` (stereo not drawn): “inactive”; for `CCCCC(CC)COC(=O)c1ccccc1O` (stereo not drawn): “inactive”. The same measure, in the same setting: under `NCCNCCNCCNCCN` stands “inactive”. Same read-out and setting: under `COc1ccc(O)cc1` stands “inactive”; under `NCCNCCNCCN`, “inactive”. `CC12CCC(CC1)C(C)(C)O2`: the result was inactive.

On to `CC(C)(Oc1ccc(Cl)cc1)C(=O)O`, for which the result was inactive. The same measure, in the same setting: under `NNC(=O)c1ccncc1` stands “inactive”; under `CCCCCCCCCCCCCCCCCCO`, “inactive”. As for `CC(C)(C)CC(C)(C)c1ccc(O)c(-n2nc3ccccc3n2)c1`, the outcome was inactive. As to `NC(=O)c1cnccn1`, the outcome was inactive.
